This excerpt belongs to a sample that is enriched for hits.
T cruzi growth-1: blocks T. cruzi growth in NIH3T3 culture; T. cruzi beta-gal in NIH3T3, GalScreen luminescence, 90 h; 77,000 compounds, 5.9% hits; AID 624255; inhibition, % at 8.34 µM;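 active = mean inhibition above about 93%, with at least 55% of replicates each passing it, limit read from the data, passing the limit was not always enough; inconclusive = only one of those two conditions holds; inactive = neither condition holds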
C diff HTS: inhibitors of Clostridium difficile growth; 86,000 compounds, 0.25% hits; Clostridium difficile clinical isolate growth, OD600, 24 h; active compounds read low; growth activity, negative = inhibition, % at 16 µg/mL (by protocol);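 active = mean growth activity at or below -80% and every replicate also at or below -80%; inconclusive = mean at or below -80% but some replicate above -80%; inactive = mean growth activity above -80%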;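 also: 0% = DMSO wells and -100% = levofloxacin 16 µg/mL wells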
T cruzi growth-2: inhibitors of T. cruzi proliferation | shares compounds with T cruzi growth-1 | T. cruzi beta-gal in NIH3T3, GalScreen luminescence, 90 h | inhibition, % at 8.35 µM | 5,600 compounds, 72% hits | AID 651739;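 active = mean replicate inhibition above about 95% and at least 55% of replicates individually reaching it, limit read from the data; inconclusive = only one of the two criteria is met; inactive = neither criterion is met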
T cruzi growth-3: blocks T. cruzi growth in NIH3T3 host cells; shares compounds with T cruzi growth-1; 5,600 compounds, 21% hits; AID 651740; inhibition, % at 2.09 µM; T. cruzi beta-gal in NIH3T3, GalScreen luminescence, 90 h;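 active = mean inhibition above about 95%, with at least 55% of replicates also reaching it, limit read from the data; inconclusive = meets just one of the two conditions; inactive = meets neither condition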;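 also: plate controls were neutral control median for no effect and positive control median for full effect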
NIH3T3 tox: cytotoxicity in mouse NIH/3T3 fibroblasts; shares compounds with T cruzi growth-1; NIH/3T3 viability, CellTiter-Glo ATP luminescence, 90 h; cytotoxicity (signal decrease), % at 8.35 µM; 5,600 compounds, 14% hits; AID 651742;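 active = mean signal decrease across replicates above about 35% based on untreated-well scatter, with enough replicates individually passing, limit read from the data; inconclusive = no rule stated though some were filed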;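 also: 0% = median of neutral control wells and 100% = median of positive control wells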
3T3 cytotox 2: NIH/3T3 (mouse) viability loss; shares compounds with T cruzi growth-1; NIH/3T3 viability, CellTiter-Glo ATP luminescence, 90 h; inhibition, % at 24.9 µM; 5,600 compounds, 56% hits; AID 651744;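 active = mean loss of cell viability signal at or above a set limit, and enough replicates individually reaching it; inconclusive = meets only the mean limit or only the replicate share; inactive = meets neither condition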;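 also: 0% = median of neutral control wells and 100% = median of positive control wells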
The depositor's hits bear a star; ? = inconclusive; / = no result shown.

SMILES	T cruzi growth-1	C diff HTS	T cruzi growth-2	T cruzi growth-3	NIH3T3 tox	3T3 cytotox 2
CCC(=O)N1C[C@@H](C)[C@@H](OC)CN(C)C(=O)c2cc(NC(=O)c3ccccc3)ccc2OC[C@@H]1C	-17	/	/	/	/	/
COc1ccc(-c2cn(CC[C@H]3CC[C@@H](NS(=O)(=O)c4ccccc4C)[C@@H](CO)O3)nn2)cc1	107*	0	103*	79	-1	-1
N#C[C@@H]1[C@@H](c2ccc(C#Cc3cccc(F)c3)cc2)[C@H](CO)N1C(=O)C1CCCC1	97*	4	100*	101*	16	79*
CC(=O)N(C)C[C@@H]1Oc2ncc(-c3ccccc3F)cc2C(=O)N([C@H](C)CO)C[C@H]1C	0	-2	/	/	/	/
C[C@H]1CN([C@@H](C)CO)C(=O)c2cccc(NS(C)(=O)=O)c2O[C@@H]1CN(C)C	-9	-6	/	/	/	/
C[C@H](CO)N1C[C@H](C)[C@@H](CN(C)C(=O)c2ccccc2)OCCCC[C@H](C)Oc2ccc(NC(=O)Nc3ccc(C(F)(F)F)cc3)cc2C1=O	-56	-1	/	/	/	/
CO[C@@H](CN(C)S(=O)(=O)c1cccc(Cl)c1)[C@H](C)CN([C@@H](C)CO)S(=O)(=O)c1cccc(Cl)c1	110*	/	93	38	49*	72*
C[C@H](CO)N1C[C@H](C)[C@H](CN(C)C(=O)Nc2ccc(C(F)(F)F)cc2)OCCCC[C@H](C)Oc2ccc(NS(C)(=O)=O)cc2C1=O	108*	5	107*	70	-7	5
C[C@H]1CCCCO[C@@H](CN(C)C(=O)C2CCCCC2)[C@@H](C)CN([C@@H](C)CO)C(=O)c2cc(NC(=O)Nc3ccc(F)cc3)ccc2O1	?	-4	111*	24	-7	7
O=C([C@@H]1[C@@H](CO)[C@@H]2Cn3c(cccc3=O)[C@H]1N2Cc1ccccc1)N1CCCCC1	1	-2	/	/	/	/
COc1ccc(C#Cc2cnc3c(c2)C(=O)N([C@@H](C)CO)C[C@@H](C)[C@@H](CN(C)CC2CC2)O3)cc1	86	/	/	/	/	/
N#C[C@@H]1[C@H](c2ccc(C#CC3CCCCC3)cc2)[C@@H](CO)N1C(=O)Nc1ccc(F)cc1	/	-12	/	/	/	/
CCCC#Cc1ccc([C@@H]2[C@@H](C#N)N(S(=O)(=O)c3cccc(F)c3)[C@H]2CO)cc1	88	-15	/	/	/	/
COc1ccc(NC(=O)Nc2ccc3c(c2)C(=O)N([C@H](C)CO)C[C@H](C)[C@@H](CN(C)S(=O)(=O)c2cn(C)cn2)OCCCC[C@H](C)O3)cc1	-61	-3	/	/	/	/
COCC(=O)N1[C@H](C#N)[C@@H](c2ccccc2-c2cccc(OC)c2)[C@@H]1CO	/	96	/	/	/	/
C[C@H]1CCCCO[C@@H](CN(C)Cc2ccccc2)[C@@H](C)CN([C@@H](C)CO)C(=O)c2cc(NC(=O)Nc3ccc4c(c3)OCO4)ccc2O1	94	-3	/	/	/	/
O=C(C[C@H]1CC[C@@H]2NC[C@H](O)COC[C@H]2O1)NC1Cc2ccccc2C1	23	-6	/	/	/	/
O=C(c1ccc(F)cc1)N1CCCCN2[C@H](CO)[C@H](c3ccc(C#CC4(O)CCCC4)cc3)[C@@H]2C1	107*	6	103*	-23	13	18
COc1ccccc1CNC(=O)C[C@H]1C[C@H]2c3cc(NC(=O)C4CCC4)ccc3O[C@H]2[C@@H](CO)O1	63	/	/	/	/	/
C[C@@H]1CN([C@@H](C)CO)C(=O)c2cc(NC(=O)CCC(F)(F)F)ccc2O[C@H]1CN(C)C(=O)Nc1ccccc1	43	-1	/	/	/	/
CN1c2ccc(-c3cccc(C#N)c3)cc2[C@@H]2[C@@H](CCN2S(=O)(=O)c2cccc(F)c2)[C@@H]1CO	25	4	/	/	/	/
C[C@H](CO)N1C[C@H](C)[C@H](CN(C)Cc2ccc(C(F)(F)F)cc2)Oc2c(NC(=O)c3ccc(-c4nccs4)cc3)cccc2C1=O	?	/	108*	87	12	-10
CCCN(C)C[C@H]1Oc2cc(C#Cc3ccccc3OC)ccc2S(=O)(=O)N([C@H](C)CO)C[C@H]1C	79	3	/	/	/	/
C[C@H](CO)N1C[C@H](C)[C@H](CN(C)Cc2ccc(C(=O)O)cc2)Oc2c(NS(=O)(=O)c3ccccc3)cccc2C1=O	26	2	/	/	/	/
COc1ccc(-c2ccc3c(c2)[C@@H]2[C@@H](CCN2C(=O)Cc2ccccn2)[C@@H](CO)N3C)cc1	?	-9	107*	84	-30	-12

High-throughput results from PubChem BioAssay.
